The whole screen tested about 200,000 compounds, of which about 3,000 (1.5%) were called active. The list comes from a sample in which actives are over-represented; it also holds similar structures and randomly drawn compounds. Values without a mark were called inactive.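 Rule for the calls: active = inhibition above about 50% when tested at 10 µM (limit read from the data); inactive = the rest.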

For this test, the target named is Luciferin 4-monooxygenase (Photinus pyralis) (UniProt P08659). Briefly: inhibition of purified FLuc reporter enzyme – biochemical, luminescence, ATPLite, artefact control for luciferase-based inhibitor screens, primary screen (AID 1006). Conditions: ATPLite firefly luciferase biochemical luminescence, 10 min; at 10 µM; hits give high values.
Chain of Luciferin 4-monooxygenase (Photinus pyralis) (P08659 whole entry, looked up): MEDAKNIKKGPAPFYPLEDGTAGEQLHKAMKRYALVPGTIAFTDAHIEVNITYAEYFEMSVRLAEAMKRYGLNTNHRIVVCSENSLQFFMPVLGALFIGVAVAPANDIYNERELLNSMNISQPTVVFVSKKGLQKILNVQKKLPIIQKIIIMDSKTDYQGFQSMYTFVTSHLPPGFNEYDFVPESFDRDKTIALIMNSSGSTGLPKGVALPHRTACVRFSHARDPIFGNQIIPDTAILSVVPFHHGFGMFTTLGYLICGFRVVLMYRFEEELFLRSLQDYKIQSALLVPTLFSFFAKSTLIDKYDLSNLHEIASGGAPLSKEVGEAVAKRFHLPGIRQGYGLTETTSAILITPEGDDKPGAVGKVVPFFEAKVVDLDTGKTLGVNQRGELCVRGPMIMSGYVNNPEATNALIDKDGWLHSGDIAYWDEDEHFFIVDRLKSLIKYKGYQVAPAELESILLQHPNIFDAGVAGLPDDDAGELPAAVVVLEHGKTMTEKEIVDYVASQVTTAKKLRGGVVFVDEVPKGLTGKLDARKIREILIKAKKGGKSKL
Consider `CCCOC(=O)C1=C(C)NC2=C(C(=O)C(C(=O)OC)C(C)C2)C1c1ccc(N(C)C)cc1` (configuration not stated), for which the inhibition is 0.8%.

In the case of `Cc1cccc(NC(=O)/C=C/c2ccc3c(c2)OCO3)n1`, the inhibition was 89.3% (active).

Take `COc1ccc(/C(N)=N/OC(=O)Cc2ccccc2)cc1`: the inhibition is 10.9%.

With `O=C1COc2ccc(C(=O)COC(=O)C3CC(O)CN3S(=O)(=O)c3ccc(Cl)cc3)cc2N1` (configuration not stated), the inhibition was 29.8%.

Consider `c1ccc2[nH]c(-c3nc4ccccc4[nH]3)nc2c1`, for which the inhibition is 58.7% (active).

`COC(=O)c1nc2ccccc2s1`: the inhibition is -1.8%.

Take `COc1ccc(C(=S)Nc2ccccc2)cc1`: the inhibition is 8.7%.

`Cc1nnc(SC(C(=O)Nc2cc(Cl)cc(Cl)c2)c2ccccc2)[nH]c1=O` (configuration not stated): the inhibition was -3.6%.

With `Cc1ccccc1-n1nc(C)c2c1N=C1C(Cl)=CC(Cl)=CN1C2c1ccc(C(=O)O)cc1` (configuration not stated), the inhibition was -0.1%.

For the compound `O=C(O)c1ccc(/C=N/NC(=O)c2ccc(Br)cc2)cc1`, the inhibition is 15.3%.

For the compound `COc1cc(SC)ccc1C(=O)NCCOc1ccccc1Cl`, the inhibition was -0.8%.

With `COc1ccc(N2CCN(C(=O)CSc3nc4cc(OC)c(OC)cc4cc3C#N)CC2)cc1`, the inhibition is -6.5%.

`Clc1ccc2nc(CSc3ccccc3)cn2c1`: the inhibition was 51% (active).

`CCn1c(/C=N/NC(=O)c2ccc(OC)cc2)nc2ccccc21`: the inhibition is 8.7%.

With `CCOc1ccc(C(=O)Nc2cccc(-c3ccc4nncn4n3)c2)cc1`, the inhibition is 37.7%.

Consider `CC(C)c1cc(NCc2ccccn2)n2c(nc3ccccc32)c1C#N`, for which the inhibition is -5.4%.

As to `COc1cc(/C=C/C(=O)OCC(=O)N2CCOCC2)ccc1OCC#N`, the inhibition is -6%.

Consider `O=C(Nc1ccccc1)Nc1nc2ccccc2s1`, for which the inhibition was 52.9% (active).

Consider `COc1ccc(-c2csc(Nc3ccccn3)n2)cc1`, for which the inhibition is 49.9%.

In the case of `COc1cccc(C(=O)Nc2cccnc2)c1OC`, the inhibition is -1.1%.

For `Cc1nc(-c2ccccc2)sc1C(=O)/C=C/N(C)C`, the inhibition is 10.8%.

Consider `COc1ccccc1NC(=O)COC(=O)Cc1ccc(S(=O)(=O)N2CCCCC2)s1`, for which the inhibition was -8.3%.

With `CCS(=O)(=O)c1ccc(C(=O)NC)c(Cl)c1Cl`, the inhibition is -3.5%.

Regarding `CC(C)(C)c1nnc(N/N=C/c2ccc(O)cc2)n(N)c1=O`, the inhibition was 17.8%.

As for `CCOc1ccc(-c2n[nH]c(C)c2-c2ccccn2)c(O)c1`, the inhibition is -3.7%.

Regarding `O=C(CC1Nc2ccccc2NC1=O)Nc1ccccc1NC(=O)CC1Nc2ccccc2NC1=O` (configuration not stated), the inhibition is 7.9%.

As for `O=c1oc(-c2ccco2)nc2sc3c(c12)CCCCC3`, the inhibition was 82.9% (active).

For the compound `COc1ccc2nc(Nc3nc4cc5c(cc4s3)OCCO5)sc2c1`, the inhibition was 11.3%.

For the compound `CC(=C/c1ccccc1)/C=N/NC(=O)c1cc(C)oc1C`, the inhibition is 78.3% (active).

For the compound `NC(=NC(=O)c1ccccc1)N1CCOCC1`, the inhibition is 0.1%.

In the case of `Cc1cccc(NC(=O)CN2C(=O)c3ccccc3C2=O)c1C`, the inhibition is -4%.

For the compound `Cc1ccc(N(C(=O)c2ccc(CN3CCOCC3)o2)C(C(=O)NCCC(C)C)c2cccs2)c(C)c1` (configuration not stated), the inhibition was -4.1%.

As for `CN(CCN1CCOCC1)Cc1nc(-c2ccc3c(c2)OCO3)no1`, the inhibition was -5.1%.

As for `Cn1c(=NC(=O)CSCC(=O)N2CCCCC2)sc2ccccc21`, the inhibition was -5%.

Turning to `COC(=O)C1C(=O)c2c([nH]c(C(=O)OCCSC)c2C)CC1C` (configuration not stated), the inhibition is 50.1% (active).

On to `CCNC(=S)N1CCN(c2ncccn2)CC1`, for which the inhibition is -2.5%.

Turning to `CC(C)(C)Cc1nnc(NC(=O)c2cc(-c3ccccc3)nc3ccccc23)s1`, the inhibition is -4.3%.

As for `CC(C)n1c(-c2ccncc2)n[nH]c1=S`, the inhibition was -5.7%.

Turning to `Cc1ccc(C)c(CSc2nc(-c3ccco3)nc3c2c(=O)n(C)c(=O)n3C)c1`, the inhibition was 0.1%.

Consider `C/C(=N/N1CCN(Cc2cccc3ccccc23)CC1)c1cccnc1`, for which the inhibition is -5.7%.

Consider `Cc1cc(/C=C2/NC(=O)NC2=O)c(C)n1-c1cccnc1`, for which the inhibition was 56.5% (active).

Turning to `COc1ccc(C(=O)Nc2ccccc2C(=O)N/N=C/c2ccc(O)c(OC)c2)cc1`, the inhibition was 98.3% (active).

Turning to `CCOC(=O)c1sc(NC(=O)CSc2nc(O)c(Cc3ccccc3)c(=O)[nH]2)nc1C`, the inhibition is 72.8% (active).

Regarding `CC(=O)Nc1ccc(-c2csc(NC(=O)Nc3ccccc3)n2)cc1`, the inhibition is -0.4%.

Consider `CN(C)/N=C/c1cn(-c2ccccc2)nc1-c1cccnc1`, for which the inhibition is 5.7%.

On to `COc1cccc2sc(NNC(=O)c3nc4ccccc4s3)nc12`, for which the inhibition is -1.8%.

Turning to `N/C(=N\OC(=O)CC1CCCCC1)c1ccccc1`, the inhibition is 90.2% (active).

Take `CCOc1ccc(-n2cnnn2)cc1S(=O)(=O)N1CCC(C)CC1C` (configuration not stated): the inhibition is -3.6%.

In the case of `Cc1ccc2[nH]c(C(=O)O)c(NC(=O)c3ccccc3[N+](=O)[O-])c2c1`, the inhibition is -4.8%.

As to `C(=N\Nc1ccc2ccccc2n1)/c1ccc2c(c1)OCO2`, the inhibition was 87.4% (active).

For the compound `O=C(NC(Cc1c[nH]c2ccccc12)C(=O)O)/C(=C/c1ccco1)NC(=O)c1ccccc1` (configuration not stated), the inhibition was -0.6%.

As for `O=C(/C=C/c1ccc2c(c1)OCO2)NCc1cn2cc(Cl)ccc2n1`, the inhibition was 5.7%.

With `CN1C(=O)/C(=C\c2cc(Br)cs2)c2ccccc21`, the inhibition is 32.4%.

In the case of `COc1ccc(NC(=O)CSc2nnc(-c3ccccc3F)n2C2CC2)cc1S(N)(=O)=O`, the inhibition is 1.6%.

Turning to `COc1cccc(-c2nc3cc(C)ccc3o2)c1`, the inhibition was 82.8% (active).

For `Nc1nnc(SCC(=O)OCc2ccc(Cl)c(Cl)c2)s1`, the inhibition was -3.7%.

Regarding `COc1ccc(C(=O)NC2CCN(C(=S)Nc3ccccc3)CC2)cc1`, the inhibition was -7.5%.

For `Clc1cccc(N=C2NN=C(c3ccc4c(c3)OCCO4)CS2)c1`, the inhibition was 51.5% (active).

With `COc1ccc(-c2nc(SCC(=O)N3CCOCC3)n[nH]2)cc1`, the inhibition is 9.9%.

Consider `COc1ccc(OC)c(N=Cc2c(O)[nH]c3ccccc23)c1`, for which the inhibition was 0.1%.

As to `CN1CCN(c2ccc(NC(=O)c3ccc4c(c3)OCCO4)cc2Cl)CC1`, the inhibition is 51.8% (active).

For `CC(C)=C1SC(N2CCN(c3cccc(C)c3)CC2)=NC1=O`, the inhibition is -5.6%.

As for `CCOc1ccc(N=Cc2c(O)n(-c3cccc(C)n3)c(=O)c3ccccc23)cc1`, the inhibition is -1%.

`O=C(Nn1cnnc1)c1ccc([N+](=O)[O-])cc1`: the inhibition is -5.5%.

`CCOC(=O)C1=C(N)N(c2ccc(C)cc2)C2=C(C(=O)CCC2)C1c1cccs1` (configuration not stated): the inhibition was -3.4%.

Regarding `O=C(CSc1ccc(/C=N/NC(=O)c2cccc(F)c2)o1)Nc1ccccc1`, the inhibition is 3.7%.

Turning to `CCOC(=O)c1ccc(NC(=O)C2CC(=O)Nc3nc4ccccc4n32)cc1` (configuration not stated), the inhibition was 0.7%.

As for `CCN(CC)S(=O)(=O)c1cc(C(=O)Nc2ccccn2)ccc1C`, the inhibition is 58% (active).

`C[C@@H]1CC[C@]2(O[C@@H](CCO)C[C@H](O)[C@H]2O)O1`: the inhibition is -2.6%.

Consider `Cc1cc(C(=O)CCl)c(C)n1CC1COc2ccccc2O1` (configuration not stated), for which the inhibition was -0.3%.

Regarding `COc1ccc(C(=O)Nc2nncs2)c(OC)c1`, the inhibition was 40%.

Consider `CC(=O)c1sc(NC(=O)c2ccc(C)cc2)nc1C`, for which the inhibition is 68.8% (active).

Turning to `CCc1ccc(N2CC(O)=C(c3nc4ccccc4c(=O)[nH]3)C2=N)cc1`, the inhibition is 1.7%.

Consider `c1ccc(-c2[nH]ncc2-c2nc3ccccc3[nH]2)cc1`, for which the inhibition is -8.5%.

Take `O=C(Nc1nc2ccccc2s1)c1ccc2c(c1)OCO2`: the inhibition is 83.9% (active).

As to `CCN(CC)c1ccc(/C=N/Nc2nc(C)cc(=O)[nH]2)cc1`, the inhibition is 26.8%.

Consider `O=C(CN1CCc2ccccc21)NC(c1ccccc1)c1ccccc1`, for which the inhibition was -10.6%.

`O=C(Nc1ccc2c(c1)OCCO2)c1ccc(Cl)c(S(=O)(=O)N2CCCCC2)c1`: the inhibition was 0.9%.

Take `CCc1c(C)sc(NC(=O)/C=C/c2ccc3c(c2)OCO3)c1C(=O)OC`: the inhibition was 5%.

Consider `C/C(=N\Nc1ncc(Cl)cc1Cl)c1cccs1`, for which the inhibition was 57.2% (active).

As to `CCOc1ncccc1C(=O)N(CC)CC(=O)Nc1ccc(NC(C)=O)cc1`, the inhibition is -8.7%.

For `COc1ccc(C(=O)NCC(=O)N/N=C/c2ccc([N+](=O)[O-])s2)cc1OC`, the inhibition was 2.8%.

On to `O=C(NNC(=S)NC1CCCCC1)c1ccccc1Cl`, for which the inhibition is -0.5%.

In the case of `COc1ccc(NC(=O)CN2C(=O)CSC2=O)cc1`, the inhibition is 1.6%.

In the case of `Cc1ccccc1N1C(=O)C(Oc2ccc(Cl)cc2)C1CNCC1CCCO1` (configuration not stated), the inhibition is -3.1%.

Turning to `COc1cccc(N(CC(=O)Nc2cccc(N(C)S(C)(=O)=O)c2)S(C)(=O)=O)c1`, the inhibition is -3.8%.

In the case of `COc1ccc(C2=Nc3cc(C)ccc3OC2)cc1`, the inhibition is 77.4% (active).

On to `COc1ccc(Br)cc1C(=O)NC(=S)Nc1cc(-c2nc3ccccc3[nH]2)ccc1C`, for which the inhibition was 2.5%.

As to `COc1ccc(-n2ncc3c(N4CCc5ccccc54)ncnc32)cc1`, the inhibition is 41.9%.

With `CCCn1c(=O)c(-c2ccccc2)c(O)c2ccccc21`, the inhibition is 0.1%.

With `Cc1ccccc1N/N=C/c1ccc(N2CCOCC2)cc1`, the inhibition is -3.5%.

`Cc1ccc(S(=O)(=O)/N=C(/Nc2ccccn2)c2ccc(Cl)cc2)cc1`: the inhibition was -1.5%.

As for `Cc1cccc(NC(=O)Nc2ccc3c(c2)OCO3)n1`, the inhibition is 55% (active).

`O=C1c2cccnc2C(=O)N1Cc1cccs1`: the inhibition is -1.3%.

For `COc1ccc(/C=N/Nc2nc3ccccc3o2)cc1OC`, the inhibition is 11.5%.

On to `COc1cccc(/C(C)=N/Nc2ncc(Cl)cc2Cl)c1`, for which the inhibition is 4.4%.

Turning to `N/C(=N\OC(=O)Cc1ccc([N+](=O)[O-])cc1)c1ccccn1`, the inhibition was 9.6%.

Consider `O=C(COC(=O)C12CC3CC(CC(O)(C3)C1)C2)NC12CC3CC(CC(C3)C1)C2`, for which the inhibition is -8.6%.

With `Cc1ccc2nc(-c3ccccc3)cc(C(=O)O)c2c1`, the inhibition was 15.5%.

As to `COC(=O)c1cccnc1NC(=S)NC(C)C`, the inhibition was 9.9%.

With `COc1ccc(/C=C/C(=O)N2CCCC2)cc1OC`, the inhibition was 5.6%.

As for `CC(C)C(NC(=O)C1CCC(C(C)(C)C)CC1)C(=O)NCCCN1CCCCC1` (configuration not stated), the inhibition is -3%.

Values taken from PubChem BioAssay AID1006 (Sanford-Burnham Center for Chemical Genomics, 2008).
